Laboratory results published in the supplement of paper PMC3545927.
This is one part of the list. No count for the full screen is at hand.

B1: HC2300 (peptide)
chain: CADCEVVTSTAGNASASA
B2: HC2002 (peptide)
chain: CAQVCCSMSYAGNASASA
B3: HC1752 (peptide)
chain: CAMEECSQELAGNASASA
B4: HC749 (peptide)
chain: CAVGIFRAAVAGNASASA
B5: HC525 (peptide)
chain: CAARVCSCLWAGNASASA
B6: HC2454 (peptide)
chain: CAEKEVPCHRAGNASASA
B7: FS-1642 (peptide)
chain: CALLRRQIRTAGNASASA
B8: HC401 (peptide)
chain: CADQRPYCWHAGNASASA
B9: FS-1630 (peptide)
chain: CAHEGREKRHAGNASASA
B10: FS-75 (peptide)
chain: CAPTGREKRPAGNASASA
B11: FS-964 (peptide)
chain: CATLRRYKRHAGNASASA
B12: HC797 (peptide)
chain: CAGIDPNIRTAGNASASA
B13: HC1276 (peptide)
chain: CALLWRQEMGAGNASASA
B14: HC2338 (peptide)
chain: CAETPCHRPSAGNASASA
B15: HC665 (peptide)
chain: CAEILLGPADAGNASASA
B16: HC1798 (peptide)
chain: CATEMEECSQAGNASASA
B17: HC2262 (peptide)
chain: CAEVVTSTWQAGNASASA
B18: FS-1086 (peptide)
chain: CASRCRFLRSAGNASASA
B19: FS-469 (peptide)
chain: CANRCRMLRSAGNASASA
B20: FS-1645 (peptide)
chain: CAMKNRFLRSAGNASASA
B21: FS-1557 (peptide)
chain: CAQRRRQRRPAGNASASA
B22: FS-1254 (peptide)
chain: CAQRRRQLRSAGNASASA
B23: HC2450 (peptide)
chain: CAEVEVPCHRAGNASASA
B24: HC2320 (peptide)
chain: CACVPCHRPSAGNASASA
B25: HC1502 (peptide)
chain: CAGGPLTNSRAGNASASA
B26: HC2141 (peptide)
chain: CAENVVCCSMAGNASASA
B27: FS-1452 (peptide)
chain: CAEPSRLVREAGNASASA
B28: HC1009 (peptide)
chain: CADREVLYREAGNASASA
B29: FS-3185 (peptide)
chain: CARCRRLVREAGNASASA
B30: FS-1887 (peptide)
chain: CARCRRQFQEAGNASASA
B31: FS-2999 (peptide)
chain: CARLVRESSGAGNASASA
B32: FS-2437 (peptide)
chain: CARPKRYNSGAGNASASA
B33: FS-2338 (peptide)
chain: CARIKRDSQGAGNASASA
B34: FS-3176 (peptide)
chain: CARWKRDSSGAGNASASA
B35: FS-2906 (peptide)
chain: CARDSRSSGGAGNASASA
B36: FS-2288 (peptide)
chain: CARQCRSSQGAGNASASA
B37: HC908 (peptide)
chain: CAKPGIYRFVAGNASASA
B38: HC1108 (peptide)
chain: CAGVVCAAILAGNASASA
B39: HC886 (peptide)
chain: CAVIDCNTCVAGNASASA
B40: HC400 (peptide)
chain: CAGPDQRPYCAGNASASA
B41: FS-1381 (peptide)
chain: CAPGRRRRRTAGNASASA
B42: HC878 (peptide)
chain: CAVATDALMTAGNASASA
B43: FS-387 (peptide)
chain: CAVGRRYRRTAGNASASA
B44: FS-1250 (peptide)
chain: CAQPRRHRRPAGNASASA
B45: FS-1432 (peptide)
chain: CAVPQRHRRTAGNASASA
B46: FS-2936 (peptide)
chain: CARGRREARRAGNASASA

Target: furin, P09958
Sequence (P09958 whole entry): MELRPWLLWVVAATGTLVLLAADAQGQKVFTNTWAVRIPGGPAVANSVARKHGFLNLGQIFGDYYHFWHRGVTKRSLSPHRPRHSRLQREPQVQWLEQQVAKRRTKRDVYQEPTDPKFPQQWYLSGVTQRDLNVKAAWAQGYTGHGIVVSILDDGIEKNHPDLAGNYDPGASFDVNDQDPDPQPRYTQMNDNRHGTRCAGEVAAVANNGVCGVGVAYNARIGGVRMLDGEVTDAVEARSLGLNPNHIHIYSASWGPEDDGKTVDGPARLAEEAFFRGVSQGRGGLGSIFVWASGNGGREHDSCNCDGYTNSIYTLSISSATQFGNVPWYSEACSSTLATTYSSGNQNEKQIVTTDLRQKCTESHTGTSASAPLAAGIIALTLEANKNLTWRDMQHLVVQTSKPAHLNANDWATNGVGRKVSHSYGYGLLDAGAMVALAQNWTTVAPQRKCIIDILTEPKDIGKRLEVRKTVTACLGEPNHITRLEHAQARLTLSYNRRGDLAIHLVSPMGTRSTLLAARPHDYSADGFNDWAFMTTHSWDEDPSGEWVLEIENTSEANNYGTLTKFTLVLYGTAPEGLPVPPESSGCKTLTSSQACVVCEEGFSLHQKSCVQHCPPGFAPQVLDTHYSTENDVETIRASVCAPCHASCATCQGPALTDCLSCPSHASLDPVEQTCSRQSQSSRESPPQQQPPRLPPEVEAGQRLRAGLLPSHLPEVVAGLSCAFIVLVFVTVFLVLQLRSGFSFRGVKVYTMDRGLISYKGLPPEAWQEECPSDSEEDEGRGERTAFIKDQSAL
Test: furin cleavage Z-score vs untreated control; higher = more cleavage, active = 3.5 or more, inactive = 1 or less, 8 variable residues between constant flanks
How it was run: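 Abundance of DNA freed from bead-bound 8-mer peptide–cDNA fusions by purified furin was measured as sequencing read counts after PCR adapter tagging. Cutting ran 7.5, 15 or 30 min in 0.01 ml of 50 mM HEPES pH 7.5 with CaCl2 and NaCl at 1:10 enzyme:substrate. The cleavage Z-score expresses these log counts against furin-free reactions after lowess adjustment and median absolute deviation scaling.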

| Sequence | furin cleavage Z-score (7.5 min) | furin cleavage Z-score (15 min) | furin cleavage Z-score (30 min) |
| --- | --- | --- | --- |
| B1 | 0.556 (inactive) | 0.654 (inactive) | -0.729 (inactive) |
| B2 | -0.191 (inactive) | -0.875 (inactive) | 0.558 (inactive) |
| B3 | 0.357 (inactive) | -0.13 (inactive) | -0.468 (inactive) |
| B4 | -0.179 (inactive) | -0.141 (inactive) | 0.209 (inactive) |
| B5 | -1.84 (inactive) | -1.52 (inactive) | 1.13 |
| B6 | 0.758 (inactive) | -0.375 (inactive) | 1.43 |
| B7 | 6.82 (active) | 8.8 (active) | 8.78 (active) |
| B8 | 0.793 (inactive) | -0.215 (inactive) | 1.33 |
| B9 | 7.09 (active) | 9.28 (active) | 8.39 (active) |
| B10 | 0.811 (inactive) | 0.063 (inactive) | 0.807 (inactive) |
| B11 | 11.2 (active) | 10.9 (active) | 8.76 (active) |
| B12 | -1.41 (inactive) | -0.301 (inactive) | -1.74 (inactive) |
| B13 | 1.14 | 0.0716 (inactive) | 0.841 (inactive) |
| B14 | -0.427 (inactive) | -0.0389 (inactive) | 1 |
| B15 | 0.796 (inactive) | -1.29 (inactive) | 0.764 (inactive) |
| B16 | 1.39 | -0.469 (inactive) | -0.647 (inactive) |
| B17 | 0.0156 (inactive) | -1.35 (inactive) | -0.305 (inactive) |
| B18 | 4.82 (active) | 4.36 (active) | 4.8 (active) |
| B19 | 2.76 | 3.91 (active) | 2.25 |
| B20 | 7.49 (active) | 7.31 (active) | 7.79 (active) |
| B21 | 0.0891 (inactive) | -1.68 (inactive) | 0.0903 (inactive) |
| B22 | 9.6 (active) | 10.8 (active) | 7.49 (active) |
| B23 | 1.03 | 0.836 (inactive) | 1.62 |

| Sequence | furin cleavage Z-score (7.5 min) | furin cleavage Z-score (15 min) | furin cleavage Z-score (30 min) |
| --- | --- | --- | --- |
| B24 | -1.73 (inactive) | 2.15 | -0.71 (inactive) |
| B25 | -0.097 (inactive) | 1.45 | 0.841 (inactive) |
| B26 | -0.000681 (inactive) | -0.718 (inactive) | 1.03 |
| B27 | 3.98 (active) | 5.86 (active) | 4.45 (active) |
| B28 | 1.17 | 0.738 (inactive) | 0.787 (inactive) |
| B29 | 8.42 (active) | 9.96 (active) | 8.44 (active) |
| B30 | 0.189 (inactive) | 1.16 | 1.9 |
| B31 | -0.00522 (inactive) | 1.39 | 1.91 |
| B32 | 0.95 (inactive) | 0.51 (inactive) | 1.14 |
| B33 | 12.5 (active) | 13.5 (active) | 10.5 (active) |
| B34 | 10.7 (active) | 12 (active) | 10.2 (active) |
| B35 | -0.675 (inactive) | -1.21 (inactive) | -0.52 (inactive) |
| B36 | 1.61 | 0.149 (inactive) | 1.21 |
| B37 | 1.16 | -1.32 (inactive) | 2.33 |
| B38 | 0.833 (inactive) | 1.01 | 1.2 |
| B39 | -1.17 (inactive) | -0.722 (inactive) | -1.34 (inactive) |
| B40 | 0.515 (inactive) | 0.00682 (inactive) | 0.075 (inactive) |
| B41 | 7.92 (active) | 8.84 (active) | 6.67 (active) |
| B42 | -0.06 (inactive) | -0.775 (inactive) | 0.231 (inactive) |
| B43 | 11.6 (active) | 9.35 (active) | 8.06 (active) |
| B44 | 0.282 (inactive) | 1.35 | 0.113 (inactive) |
| B45 | 10.8 (active) | 9.86 (active) | 9.48 (active) |
| B46 | 6.61 (active) | 7.38 (active) | 6.43 (active) |
